This passage reports binding signal results from article PMC7862700, “An all-to-all approach to the identification of sequence-specific readers for epigenetic DNA modifications on cytosine”.

Common to all, as to test: DAPPL (digital affinity profiling via proximity ligation, sequencing); 10 mM Tris-HCl pH 7.5, 50 mM NaCl, 1 mM DTT, 4% glycerol, room temperature, 30 min; GST-TFs on glutathione beads, 16-mer random dsDNA library, 0.1% formaldehyde crosslink after washing; high values mean tight binding
The target in test [1] is T1, FLI1 (Homo sapiens, UniProt Q01543 1-452).
T1 sequence: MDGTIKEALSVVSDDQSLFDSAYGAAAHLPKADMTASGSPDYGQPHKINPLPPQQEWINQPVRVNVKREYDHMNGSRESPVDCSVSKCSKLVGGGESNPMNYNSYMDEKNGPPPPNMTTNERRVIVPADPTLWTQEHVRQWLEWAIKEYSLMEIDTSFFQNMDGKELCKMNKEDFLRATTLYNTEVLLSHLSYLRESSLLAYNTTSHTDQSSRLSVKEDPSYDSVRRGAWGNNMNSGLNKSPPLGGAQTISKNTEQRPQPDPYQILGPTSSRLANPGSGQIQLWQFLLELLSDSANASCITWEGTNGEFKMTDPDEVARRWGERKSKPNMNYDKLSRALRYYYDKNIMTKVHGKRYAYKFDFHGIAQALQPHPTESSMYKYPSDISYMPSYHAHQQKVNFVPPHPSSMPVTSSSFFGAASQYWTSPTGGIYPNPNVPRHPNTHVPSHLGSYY
The settings on record: protein: recombinant; tags: N-terminal GST; dsDNA, one strand shown. The essentials: (§1)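 Each value of binding signal is a hexamer's read frequency for a factor divided by the same hexamer's frequency in the tag-only sample. Barcoded, bead-captured GST fusions of human transcription factors made in yeast were pooled with that sample and incubated with 200 nmole of a random double-stranded 16-mer DNA library in Tris/NaCl/DTT/glycerol buffer at room temperature for 30 min. Washing, 0.1% formaldehyde crosslinking, proximity ligation, PCR and Illumina NextSeq500 sequencing followed.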

Test [2] addresses T2, ELK1 (Homo sapiens, UniProt P19419 1-428).
T2 sequence: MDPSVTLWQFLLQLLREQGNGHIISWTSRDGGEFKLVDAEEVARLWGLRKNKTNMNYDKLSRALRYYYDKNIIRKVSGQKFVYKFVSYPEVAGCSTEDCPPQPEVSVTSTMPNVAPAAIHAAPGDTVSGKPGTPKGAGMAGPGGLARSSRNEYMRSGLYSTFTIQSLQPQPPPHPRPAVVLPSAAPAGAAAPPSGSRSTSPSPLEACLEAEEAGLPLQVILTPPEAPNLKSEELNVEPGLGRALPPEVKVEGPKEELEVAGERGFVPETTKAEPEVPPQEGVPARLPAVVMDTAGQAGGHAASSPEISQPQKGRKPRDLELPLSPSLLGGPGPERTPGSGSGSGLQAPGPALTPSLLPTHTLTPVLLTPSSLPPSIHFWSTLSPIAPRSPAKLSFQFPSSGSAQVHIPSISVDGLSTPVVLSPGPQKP
The settings on record: protein: recombinant; tags: N-terminal GST; dsDNA, one strand shown. The essentials: as §1

Test [3] deals with T3, GABPA (Homo sapiens, UniProt Q06546 1-454).
T3 sequence: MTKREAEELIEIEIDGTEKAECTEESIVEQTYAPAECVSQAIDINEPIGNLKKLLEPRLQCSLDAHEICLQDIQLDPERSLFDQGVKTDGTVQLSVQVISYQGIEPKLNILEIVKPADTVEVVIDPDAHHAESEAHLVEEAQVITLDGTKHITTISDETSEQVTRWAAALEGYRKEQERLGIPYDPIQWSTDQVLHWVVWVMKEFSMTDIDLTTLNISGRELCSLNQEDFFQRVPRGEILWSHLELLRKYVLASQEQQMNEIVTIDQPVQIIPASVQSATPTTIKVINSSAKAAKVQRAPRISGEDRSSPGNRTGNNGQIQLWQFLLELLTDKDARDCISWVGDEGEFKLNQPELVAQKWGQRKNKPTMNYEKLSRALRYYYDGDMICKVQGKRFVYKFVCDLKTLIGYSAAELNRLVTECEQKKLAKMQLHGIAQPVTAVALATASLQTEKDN
The settings on record: protein: recombinant; tags: N-terminal GST; dsDNA, one strand shown. The essentials:
as §1

Test [4] deals with T4, ERG (Homo sapiens, UniProt P11308 1-479).
T4 sequence: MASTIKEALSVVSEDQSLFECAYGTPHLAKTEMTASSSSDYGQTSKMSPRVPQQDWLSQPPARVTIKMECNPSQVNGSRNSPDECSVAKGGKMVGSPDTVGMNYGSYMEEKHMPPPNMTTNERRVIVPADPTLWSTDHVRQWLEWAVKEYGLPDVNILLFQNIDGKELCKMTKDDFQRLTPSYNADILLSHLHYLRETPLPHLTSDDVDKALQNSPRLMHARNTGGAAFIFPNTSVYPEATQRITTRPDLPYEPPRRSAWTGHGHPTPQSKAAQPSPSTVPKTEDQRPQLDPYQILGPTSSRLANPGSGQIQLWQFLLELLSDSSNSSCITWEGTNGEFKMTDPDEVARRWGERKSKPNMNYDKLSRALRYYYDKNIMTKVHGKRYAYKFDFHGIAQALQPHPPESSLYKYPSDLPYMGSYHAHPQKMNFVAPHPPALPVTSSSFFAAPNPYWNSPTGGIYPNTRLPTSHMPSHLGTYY
The settings on record: protein: recombinant; tags: N-terminal GST; dsDNA, one strand shown. The essentials: as §1

Test [5] concerns the target ELF1 (Homo sapiens, UniProt P32519 1-619). The settings on record: protein: recombinant; tags: N-terminal GST; dsDNA, one strand shown. The essentials:
as §1

Test [6] has as its target T5, EHF (Homo sapiens, UniProt Q9NZC4 1-300).
T5 sequence: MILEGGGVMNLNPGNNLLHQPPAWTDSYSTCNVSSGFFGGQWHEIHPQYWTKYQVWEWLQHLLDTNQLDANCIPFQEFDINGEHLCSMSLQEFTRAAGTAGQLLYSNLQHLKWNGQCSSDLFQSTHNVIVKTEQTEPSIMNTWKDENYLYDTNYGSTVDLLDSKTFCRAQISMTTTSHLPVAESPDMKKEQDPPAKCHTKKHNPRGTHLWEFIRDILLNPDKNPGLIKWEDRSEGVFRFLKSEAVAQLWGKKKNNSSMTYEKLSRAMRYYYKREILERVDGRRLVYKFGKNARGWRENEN
The settings on record: protein: recombinant; tags: N-terminal GST; dsDNA, one strand shown. The essentials: as §1

Test [7] concerns the target SPI1 (Homo sapiens, UniProt P17947 1-270). The settings on record: protein: recombinant; tags: N-terminal GST; dsDNA, one strand shown. The essentials:
as §1

For test [8], the target named is SPIB (Homo sapiens, UniProt Q01892 1-262). The following applies: protein: recombinant; tags: N-terminal GST; dsDNA, one strand shown. The essentials:
as §1

The target in test [9] is T6, ELK3 (Homo sapiens, UniProt P41970 1-407).
T6 sequence: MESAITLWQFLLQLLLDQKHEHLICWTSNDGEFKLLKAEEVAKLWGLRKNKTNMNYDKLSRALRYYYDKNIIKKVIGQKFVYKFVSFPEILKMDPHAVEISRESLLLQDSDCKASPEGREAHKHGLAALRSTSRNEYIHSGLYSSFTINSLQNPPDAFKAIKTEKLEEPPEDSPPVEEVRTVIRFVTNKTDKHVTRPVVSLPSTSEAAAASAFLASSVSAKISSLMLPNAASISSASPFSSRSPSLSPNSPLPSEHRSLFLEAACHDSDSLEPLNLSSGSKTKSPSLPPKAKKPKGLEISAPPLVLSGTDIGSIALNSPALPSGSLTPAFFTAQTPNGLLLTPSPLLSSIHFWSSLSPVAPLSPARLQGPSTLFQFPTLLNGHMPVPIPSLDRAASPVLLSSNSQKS
The following applies: protein: recombinant; tags: N-terminal GST; dsDNA, one strand shown. The essentials:
as §1

Test [10] addresses T7, FEV (Homo sapiens, UniProt Q99581 1-238).
T7 sequence: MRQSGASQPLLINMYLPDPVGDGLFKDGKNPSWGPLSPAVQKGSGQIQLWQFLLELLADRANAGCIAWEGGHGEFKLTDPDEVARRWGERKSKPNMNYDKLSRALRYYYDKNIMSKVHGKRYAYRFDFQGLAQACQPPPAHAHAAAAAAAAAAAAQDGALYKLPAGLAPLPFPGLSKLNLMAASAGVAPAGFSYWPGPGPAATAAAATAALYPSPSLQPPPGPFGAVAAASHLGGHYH
The following applies: protein: recombinant; tags: N-terminal GST; dsDNA, one strand shown. The essentials: as §1

The target in test [11] is ETV5 (Homo sapiens, UniProt P41161 1-510). The following applies: protein: recombinant; tags: N-terminal GST; dsDNA, one strand shown. The essentials: as §1
Chain of ETV5 (P41161 whole entry): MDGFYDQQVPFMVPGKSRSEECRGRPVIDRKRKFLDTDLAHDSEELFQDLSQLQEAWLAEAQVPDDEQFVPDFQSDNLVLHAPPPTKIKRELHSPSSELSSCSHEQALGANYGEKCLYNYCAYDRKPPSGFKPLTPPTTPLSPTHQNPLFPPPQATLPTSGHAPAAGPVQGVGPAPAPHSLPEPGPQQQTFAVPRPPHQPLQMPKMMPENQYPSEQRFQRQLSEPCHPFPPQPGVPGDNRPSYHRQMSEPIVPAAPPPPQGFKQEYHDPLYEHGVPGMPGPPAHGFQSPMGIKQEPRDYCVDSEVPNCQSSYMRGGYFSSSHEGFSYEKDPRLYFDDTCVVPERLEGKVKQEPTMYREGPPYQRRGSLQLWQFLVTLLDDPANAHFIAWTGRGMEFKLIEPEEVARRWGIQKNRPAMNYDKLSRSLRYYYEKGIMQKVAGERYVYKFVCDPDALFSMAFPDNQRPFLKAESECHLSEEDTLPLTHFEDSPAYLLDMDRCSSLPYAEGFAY
In test [12] the target is HSF1 (Homo sapiens, UniProt Q00613 1-529). The settings on record: protein: recombinant; tags: N-terminal GST; chain copies: 3; dsDNA, one strand shown. The essentials: as §1
Chain of HSF1 (Q00613 whole entry): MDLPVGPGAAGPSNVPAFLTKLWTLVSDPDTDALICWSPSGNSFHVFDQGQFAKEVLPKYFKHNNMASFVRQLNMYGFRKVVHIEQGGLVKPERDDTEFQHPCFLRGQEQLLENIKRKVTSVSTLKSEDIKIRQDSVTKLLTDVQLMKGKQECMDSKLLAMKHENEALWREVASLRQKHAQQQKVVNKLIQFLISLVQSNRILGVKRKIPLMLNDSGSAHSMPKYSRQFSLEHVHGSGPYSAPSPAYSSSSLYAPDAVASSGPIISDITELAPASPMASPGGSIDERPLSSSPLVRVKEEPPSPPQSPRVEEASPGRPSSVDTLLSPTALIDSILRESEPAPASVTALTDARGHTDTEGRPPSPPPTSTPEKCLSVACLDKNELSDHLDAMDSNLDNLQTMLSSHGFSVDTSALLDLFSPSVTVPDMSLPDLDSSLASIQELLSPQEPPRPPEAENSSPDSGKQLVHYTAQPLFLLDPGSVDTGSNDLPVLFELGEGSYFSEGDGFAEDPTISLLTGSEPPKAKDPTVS
The target of test [13] is ELF4 (Homo sapiens, UniProt Q99607 1-663). The settings on record: protein: recombinant; tags: N-terminal GST; dsDNA, one strand shown. The essentials:
as §1

For test [14], the target named is T8, ELK4 (Homo sapiens, UniProt P28324-2 1-405).
T8 sequence: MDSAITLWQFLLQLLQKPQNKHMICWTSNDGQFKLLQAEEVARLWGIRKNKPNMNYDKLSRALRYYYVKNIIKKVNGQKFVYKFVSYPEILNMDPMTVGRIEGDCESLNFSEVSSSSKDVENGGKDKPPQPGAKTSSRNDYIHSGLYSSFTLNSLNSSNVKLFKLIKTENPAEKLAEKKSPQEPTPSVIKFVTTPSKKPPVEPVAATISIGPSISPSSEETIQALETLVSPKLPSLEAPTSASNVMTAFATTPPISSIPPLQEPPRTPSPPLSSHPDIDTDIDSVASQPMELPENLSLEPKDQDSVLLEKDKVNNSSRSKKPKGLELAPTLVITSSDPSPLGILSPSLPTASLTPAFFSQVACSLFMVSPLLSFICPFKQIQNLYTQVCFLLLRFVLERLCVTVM
The settings on record: protein: recombinant; tags: N-terminal GST; dsDNA, one strand shown. The essentials:
as §1

The target of test [15] is T9, ETV2 (Homo sapiens, UniProt O00321 1-342).
T9 sequence: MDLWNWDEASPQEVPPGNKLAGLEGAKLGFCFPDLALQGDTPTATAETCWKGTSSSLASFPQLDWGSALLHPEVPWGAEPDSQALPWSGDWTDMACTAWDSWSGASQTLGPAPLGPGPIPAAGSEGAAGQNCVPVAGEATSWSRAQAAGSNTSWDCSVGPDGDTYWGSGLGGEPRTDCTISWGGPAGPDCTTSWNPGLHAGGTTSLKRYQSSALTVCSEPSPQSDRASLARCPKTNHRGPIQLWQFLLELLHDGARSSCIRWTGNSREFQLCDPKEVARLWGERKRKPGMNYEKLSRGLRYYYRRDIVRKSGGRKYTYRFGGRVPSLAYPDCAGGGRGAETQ
The following applies: protein: recombinant; tags: N-terminal GST; dsDNA, one strand shown. The essentials: as §1

For test [16], the target named is T10, ELF3 (Homo sapiens, UniProt P78545 1-371).
T10 sequence: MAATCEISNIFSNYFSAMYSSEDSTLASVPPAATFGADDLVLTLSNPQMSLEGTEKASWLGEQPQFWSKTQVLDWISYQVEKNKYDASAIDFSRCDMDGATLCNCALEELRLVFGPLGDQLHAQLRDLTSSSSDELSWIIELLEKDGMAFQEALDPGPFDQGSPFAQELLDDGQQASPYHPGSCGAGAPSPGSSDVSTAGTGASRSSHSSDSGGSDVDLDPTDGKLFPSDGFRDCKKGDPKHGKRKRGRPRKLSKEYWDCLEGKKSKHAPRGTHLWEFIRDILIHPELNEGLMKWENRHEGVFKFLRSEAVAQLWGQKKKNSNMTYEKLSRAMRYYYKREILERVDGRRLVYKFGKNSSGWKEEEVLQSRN
The following applies: protein: recombinant; tags: N-terminal GST; dsDNA, one strand shown. The essentials:
as §1

The target of test [17] is CRX (Homo sapiens, UniProt O43186 1-299). The following applies: protein: recombinant; tags: N-terminal GST; dsDNA, one strand shown. The essentials:
as §1

Test [18] deals with ETV1 (Homo sapiens, UniProt P50549 1-477). The settings on record: protein: recombinant; tags: N-terminal GST; dsDNA, one strand shown. The essentials:
as §1

Chain of ELF4 (Q99607 whole entry): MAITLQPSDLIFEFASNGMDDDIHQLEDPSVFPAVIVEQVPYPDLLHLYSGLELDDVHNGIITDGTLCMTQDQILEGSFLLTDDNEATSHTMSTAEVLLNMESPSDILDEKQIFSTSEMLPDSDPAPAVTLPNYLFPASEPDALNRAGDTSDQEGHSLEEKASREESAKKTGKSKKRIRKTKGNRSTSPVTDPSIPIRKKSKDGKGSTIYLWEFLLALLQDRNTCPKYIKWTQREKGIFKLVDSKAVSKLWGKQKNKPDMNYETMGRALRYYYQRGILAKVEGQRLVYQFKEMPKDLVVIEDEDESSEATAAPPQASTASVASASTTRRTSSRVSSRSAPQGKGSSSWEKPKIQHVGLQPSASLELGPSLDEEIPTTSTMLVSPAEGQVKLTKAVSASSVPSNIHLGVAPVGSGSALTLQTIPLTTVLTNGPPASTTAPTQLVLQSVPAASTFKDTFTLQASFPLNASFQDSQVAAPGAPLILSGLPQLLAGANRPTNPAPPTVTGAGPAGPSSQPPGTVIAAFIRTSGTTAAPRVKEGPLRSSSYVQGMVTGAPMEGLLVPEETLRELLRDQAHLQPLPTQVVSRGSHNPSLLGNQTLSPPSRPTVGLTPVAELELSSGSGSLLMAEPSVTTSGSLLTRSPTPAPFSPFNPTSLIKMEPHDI
Chain of CRX (O43186 whole entry): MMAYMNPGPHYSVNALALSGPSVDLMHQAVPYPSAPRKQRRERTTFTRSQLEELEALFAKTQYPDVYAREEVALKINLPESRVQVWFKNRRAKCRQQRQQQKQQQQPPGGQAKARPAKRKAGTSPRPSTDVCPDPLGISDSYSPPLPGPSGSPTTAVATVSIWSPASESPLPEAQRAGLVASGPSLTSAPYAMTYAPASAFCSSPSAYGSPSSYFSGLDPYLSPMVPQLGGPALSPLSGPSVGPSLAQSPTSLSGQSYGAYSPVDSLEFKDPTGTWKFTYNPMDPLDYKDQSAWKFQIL
Chain of ELF1 (P32519 whole entry): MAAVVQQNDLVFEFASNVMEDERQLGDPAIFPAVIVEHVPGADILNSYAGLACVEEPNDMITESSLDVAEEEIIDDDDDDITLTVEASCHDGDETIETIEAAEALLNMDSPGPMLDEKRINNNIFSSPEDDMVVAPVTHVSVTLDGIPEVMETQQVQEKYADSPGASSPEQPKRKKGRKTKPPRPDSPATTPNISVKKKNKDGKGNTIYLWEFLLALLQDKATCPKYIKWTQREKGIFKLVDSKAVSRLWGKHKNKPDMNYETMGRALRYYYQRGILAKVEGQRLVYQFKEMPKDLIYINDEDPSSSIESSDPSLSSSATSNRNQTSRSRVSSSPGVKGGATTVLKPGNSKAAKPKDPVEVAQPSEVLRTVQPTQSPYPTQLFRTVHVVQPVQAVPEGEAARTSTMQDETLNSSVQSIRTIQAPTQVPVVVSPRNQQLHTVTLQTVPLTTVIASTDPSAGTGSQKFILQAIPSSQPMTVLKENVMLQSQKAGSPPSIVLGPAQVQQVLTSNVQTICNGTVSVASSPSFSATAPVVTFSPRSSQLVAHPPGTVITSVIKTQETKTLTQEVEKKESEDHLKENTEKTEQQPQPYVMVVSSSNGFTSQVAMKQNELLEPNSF
Chain of SPIB (Q01892 whole entry): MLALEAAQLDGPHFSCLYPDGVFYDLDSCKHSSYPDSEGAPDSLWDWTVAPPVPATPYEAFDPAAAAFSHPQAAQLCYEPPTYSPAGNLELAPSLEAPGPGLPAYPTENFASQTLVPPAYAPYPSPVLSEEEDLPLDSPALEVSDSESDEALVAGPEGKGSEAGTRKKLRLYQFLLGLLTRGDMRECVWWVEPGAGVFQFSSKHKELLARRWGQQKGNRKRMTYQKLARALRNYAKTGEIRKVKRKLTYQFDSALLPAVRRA
Chain of ETV1 (P50549 whole entry): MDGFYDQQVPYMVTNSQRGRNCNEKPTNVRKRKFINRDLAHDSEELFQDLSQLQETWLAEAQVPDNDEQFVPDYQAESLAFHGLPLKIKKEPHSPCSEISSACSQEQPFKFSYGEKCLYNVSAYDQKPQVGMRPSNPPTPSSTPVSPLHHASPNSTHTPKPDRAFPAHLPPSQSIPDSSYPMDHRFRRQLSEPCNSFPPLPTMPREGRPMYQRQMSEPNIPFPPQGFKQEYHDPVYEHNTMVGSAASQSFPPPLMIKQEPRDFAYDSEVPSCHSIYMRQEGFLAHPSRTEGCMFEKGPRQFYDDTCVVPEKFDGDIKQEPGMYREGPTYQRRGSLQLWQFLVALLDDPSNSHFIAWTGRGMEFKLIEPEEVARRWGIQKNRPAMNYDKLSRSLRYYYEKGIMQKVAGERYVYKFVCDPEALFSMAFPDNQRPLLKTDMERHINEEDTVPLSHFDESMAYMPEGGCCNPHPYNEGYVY

Turning to AACCAT, the binding signal was 1.14 fold enrichment (6-mer frequency, TF over GST control) in test [1]; 1.17 fold enrichment (6-mer frequency, TF over GST control) in [2]; 1.16 fold enrichment (6-mer frequency, TF over GST control) in test [3]; 1.2 fold enrichment (6-mer frequency, TF over GST control) in test [4]; 1.18 fold enrichment (6-mer frequency, TF over GST control) in test [5]; 1.22 fold enrichment (6-mer frequency, TF over GST control) in test [6]. The binding signal in test [7] was 1.12 fold enrichment (6-mer frequency, TF over GST control); in [8], 1.12 fold enrichment (6-mer frequency, TF over GST control); in test [9], 1.28 fold enrichment (6-mer frequency, TF over GST control); in [10], 1.15 fold enrichment (6-mer frequency, TF over GST control); in test [11], 1.15 fold enrichment (6-mer frequency, TF over GST control); in test [12], 1.15 fold enrichment (6-mer frequency, TF over GST control). The binding signal in [13] is 1.15 fold enrichment (6-mer frequency, TF over GST control); in test [14], 1.21 fold enrichment (6-mer frequency, TF over GST control); in test [15], 1.2 fold enrichment (6-mer frequency, TF over GST control); in test [16] it was 1.1 fold enrichment (6-mer frequency, TF over GST control); in test [17] it was 1.05 fold enrichment (6-mer frequency, TF over GST control); in [18], 1.06 fold enrichment (6-mer frequency, TF over GST control).
